# Assay outcomes as filed in PubChem BioAssay.
# In the library only some 2.4% were active in any assay of this set; here they are far more common.
# SENP6 inh: SENP6 protease inhibition | inhibition, % at 10 µM | Recombinant SENP6 catalytic domain, aminoluciferin luminescence | 330,000 compounds, 1.8% hits | Q9GZR1;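 active means inhibition above about 50% at the single tested dose, limit read from the data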;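 further: plate controls were DMSO wells with enzyme for no effect and DMSO wells lacking enzyme for full effect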
# Target sequence (Q9GZR1 628-1112 limits assumed): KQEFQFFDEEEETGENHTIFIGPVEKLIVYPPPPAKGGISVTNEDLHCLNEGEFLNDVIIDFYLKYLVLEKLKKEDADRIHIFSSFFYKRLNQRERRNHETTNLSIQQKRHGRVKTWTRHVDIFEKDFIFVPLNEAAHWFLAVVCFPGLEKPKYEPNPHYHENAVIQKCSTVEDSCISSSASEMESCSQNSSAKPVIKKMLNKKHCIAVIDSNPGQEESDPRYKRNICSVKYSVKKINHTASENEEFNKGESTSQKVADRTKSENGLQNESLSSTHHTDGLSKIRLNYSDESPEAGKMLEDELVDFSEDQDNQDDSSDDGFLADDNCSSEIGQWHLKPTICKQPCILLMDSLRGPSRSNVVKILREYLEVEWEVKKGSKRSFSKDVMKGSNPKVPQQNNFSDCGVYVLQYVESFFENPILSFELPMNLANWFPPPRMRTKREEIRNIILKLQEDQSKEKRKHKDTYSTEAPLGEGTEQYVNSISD
# Platelet DG rel: modulates dense granule release in human platelets; 300,000 compounds, 0.22% hits; human platelet-rich plasma, SFLLRN dense granule ATP release, luminescence; inhibition, %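 (compounds screened at 7.5 µM in platelet-rich plasma)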;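 active means mean replicate score, as percent of positive control, at or above 50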
# SENP8 block-1: blocks human SENP8 cleavage of Nedd8 substrate. Q96LD8. recombinant SENP8, Nedd8 substrate fluorescence. inhibition, % at 20 µM. 360,000 compounds, 0.64% hits. AID 602440; in the data active means inhibition mostly above about 40%, no sharp cut-off; inactive means mostly below about 27%
# SENP7 inh: blocks the human protease SENP7. Q9BQF6. recombinant SENP7, Z-RLRGG-aminoluciferin luminescence, 40 min. inhibition, % at 5 µM. 330,000 compounds, 1.5% hits;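 active means inhibition above about 50% at the single test dose, limit read from the data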;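 further: plate controls were DMSO with enzyme for no effect and no enzyme buffer wells for full effect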
# SENP8 block-2: blocks the human protease SENP8; Q96LD8; 330,000 compounds, 1.2% hits; AID 2540; purified SENP8, Z-RLRGG-aminoluciferin cleavage, luminescence; inhibition, % at 10 µM; in the data active means inhibition above about 50%
# An asterisk follows results filed as active; i = inactive; · = no result given.
SMILES,SENP6 inh,Platelet DG rel,SENP8 block-1,SENP7 inh,SENP8 block-2
CSc1ccc(/C=N/NC(=O)CNc2cccc3ccccc23)cc1,73*,1,-295,40,48
Cc1ccccc1C(=O)NC1CC2CCCC(C1)N2CC(C)C (configuration not stated),·,·,30,·,·
O=C(NC(=S)Nc1ccc2c(c1)C(=O)c1ccccc1C2=O)c1ccc(F)cc1,78*,-1,·,64*,52*
CC(=O)Oc1ccc2occ(C(=O)c3cccs3)c2c1,23,2,22,5,8
Oc1ccc(N=Nc2ccc3c(c2)OCCO3)c(O)c1,95*,41,45*,91*,95*
CCOC(=O)c1c(-c2ccc(F)cc2)csc1NC(=O)C1CC=CCC1C(=O)O (configuration not stated),-18,-1,-3,-9,-8
COc1ccc(N=Nc2ccc(O)c3ncccc23)cc1,-11,1,28,-7,-17
COc1ccc(/C=N/N=C(\N)c2nonc2N)cc1,·,68*,12,·,·
CCOC(=O)C1(C)CCN1C(=O)COc1ccc(C(C)(C)C)cc1 (configuration not stated),·,·,13,·,·
CCOC(=O)c1sc(N=NC2=C(O)CCCC2=O)c(C(=O)OCC)c1C,3,2,53*,3,0
Cc1cnc(NC(=O)Cc2ccc(Br)cc2)s1,-5,3,22,-3,-3
COc1cc(S(N)(=O)=O)c(OC)cc1N,-1,2,7,8,0
CCCc1cc(C(=O)NC2CCCC2)no1,4,85*,7,3,-11
CN(C)CC#Cc1cccc(-c2nc(C(=O)O)cc3c2[C@@H](CCO)N(S(=O)C(C)(C)C)C3)c1 (some centres not stated),·,·,10,·,·
O=C(O)COc1ccccc1/C=N/NC(=O)CSc1nnc(SCc2ccccc2)s1,56*,0,22,14,24
OC(c1ccc(F)cc1)c1nc(-c2cnc3ccccc3c2)cs1 (configuration not stated),·,·,-59,·,·
O=C1NC(c2ccc(Br)cc2)Oc2ccccc21 (configuration not stated),-6,0,-61,-2,-5
CN1CCN(Cn2cc(/C=C/C(=O)c3ccccc3)c3ccccc32)CC1,59*,14,-288,23,10
O=C(c1cnn(-c2ccccc2)c1)c1ccccc1O,85*,12,7,87*,81*
Cc1cc2nc3ccc(N(C)C)cc3nc2cc1N,51*,-2,81*,16,50
Cc1ccc(NC(=O)c2ccc(Cl)nc2)cc1,-17,6,16,7,-5
N#CC(c1ccc(Cl)cc1)c1ccc(Cl)nn1 (configuration not stated),-10,33,23,-8,5
CCOC(=O)N1CCN(CC(=O)N2CCC(C(N)=O)CC2)CC1,12,59*,12,-4,-2
O=[N+]([O-])c1ccc(N2CCOCC2)cc1NC(c1ccccc1)c1ccccc1,-2,-13,28,7,-6
O=C(CN1CCOCC1)Nc1ccc(Br)cc1,0,1,-2,3,-10
SMILES,SENP6 inh,Platelet DG rel,SENP8 block-1,SENP7 inh,SENP8 block-2
Cc1ccc(NC2=C/C(=N\S(=O)(=O)c3cccs3)c3ccccc3C2=O)c(C)c1,76*,8,116*,81*,92*
CC(=O)c1cc2c(cc1NC(=O)c1ccc(Cl)cc1)OCCO2,8,8,-250,1,-7
Cn1c(=O)c(/C=C/c2ccc(F)cc2)nc2ccccc21,·,-18,-446,·,·
COc1ccc(N2CCN(C(CNS(=O)(=O)c3cccs3)c3cccnc3)CC2)cc1 (configuration not stated),-29,-2,42*,-4,-5
Nc1nn2cc(-c3ccc(Br)cc3)nc2c2ccccc12,87*,15,i,79*,75*
O=C(Nc1cccc(NC(=O)c2cccnc2Cl)c1)c1ccco1,12,112*,6,7,1
O=C1c2ccccc2-c2onc3c(N4CCN(CCO)CC4)cc(N4CCN(C(=O)c5ccco5)CC4)c1c23,20,12,75*,16,11
CN(C)Cc1cc(O)c(CN(C)C)cc1O,32,-6,55*,-2,7
COc1ccc(-c2ncncc2-c2ccc(OC)c(OC)c2)c(O)c1,-6,3,-24,6,-6
CC(=O)n1c2ccccc2c2nc(NC(C)C)sc21,15,-4,35,11,8
O=C(c1ccco1)[C@@H]1[C@@H]2C(=O)N(c3ccccc3)C(=O)[C@@H]2C2c3ccccc3C=CN21 (some centres not stated),87*,-3,-2,7,64*
Fc1ccc(-c2nc(-c3cccs3)no2)cc1,95*,5,15,94*,86*
COc1ccc(C=NNc2ccc(S(=O)(=O)Nc3ccccc3C(=O)O)cc2[N+](=O)[O-])c(OC)c1,17,·,44*,0,12
Cc1nn(-c2ccccc2)c(N2CCCC2)c1/C=N/Nc1ccc(S(N)(=O)=O)cc1[N+](=O)[O-],-23,-3,48*,-6,1
O=C(NCCC1=CCCCC1)NC1CCCCC1,17,54*,11,2,1
Oc1ccc(N=Cc2ccc(O)c(O)c2)cc1,39,-4,62*,8,23
O=C(Cn1cc([N+](=O)[O-])cn1)NCc1ccccc1,9,1,9,1,-1
O=C(COc1ccccc1)Nc1ncccn1,-16,-12,15,-1,1
O=C(COC(=O)c1ccc(O)cc1)NC(=O)NCc1ccccc1,-11,·,11,-4,-3
C=C(C)C1CC=C(C)/C(=N\NC(=O)CNc2cccc3ccccc23)C1 (configuration not stated),60*,5,-369,12,42
O=S(=O)(/N=C(/Nc1nc2ccccc2s1)c1ccccc1)c1ccc(F)cc1,19,·,-5,9,1
O=c1c(O)cccc2cc(O)c(O)c(O)c12,-52,2,60*,-3,6
CCc1ccc(OCCNc2cc(N3CCNC(C)C3)ccc2[N+](=O)[O-])cc1 (configuration not stated),0,·,27,8,-8
Cc1ccc(-c2cn3nc(-c4ccccc4)c(-c4ccccc4)nc3n2)cc1,-8,-9,-422,-4,2
CCN(CC)CCNc1cc(C)nc2c1C(=O)C(=O)C=C2N1CCCCC1,31,28,56*,18,13
CCOc1cc(C2Nc3cccc4cccc(c34)N2)ccc1O,31,2,59*,2,2
